The panel holds about 83,000 compounds, 20% with a hit somewhere; the sample as a whole holds those more often.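 Compound tested at a single concentration for 48 hours in 96-well plates; a percent growth value below 10 was scored as active.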 Values without a mark were called inactive. The source made the active and inactive calls.

Holding throughout (experiment): NCI-60 one-dose screen, 48 h (100 = growth as untreated, 0 = no growth, -100 = all killed)
Assay [1] relates to HCT-15 colon. The following applies: 10 µM unless noted.
The test system of assay [2] is SNB-75 CNS. The following applies: 10 µM.
Assay [3] concerns SNB-19 CNS. The settings on record: 10 µM unless noted.
The test system of assay [4] is U251 CNS. The following applies: 10 µM unless noted.
In assay [5] the test system is PC-3 prostate. The settings on record: 10 µM unless noted.
Assay [6] relates to SK-MEL-5 melanoma. The settings on record: 10 µM unless noted.
For assay [7], the system named is UACC-62 melanoma. The following applies: 10 µM unless noted.
In assay [8] the test system is LOX IMVI melanoma. The settings on record: 10 µM unless noted.
The test system of assay [9] is EKVX NSCLC. The settings on record: 10 µM unless noted.
Assay [10] concerns SN12C renal. The following applies: 10 µM unless noted.
Assay [11] deals with UO-31 renal. The following applies: 10 µM unless noted.
The test system of assay [12] is TK-10 renal. The following applies: 10 µM unless noted.
Assay [13] relates to ACHN renal. The settings on record: 10 µM unless noted.
The test system of assay [14] is CAKI-1 renal. The settings on record: 10 µM unless noted.
The subject of assay [15] is A498 renal. The settings on record: 10 µM unless noted.
In assay [16] the test system is CCRF-CEM leukemia. The settings on record: 10 µM unless noted.
The test system of assay [17] is MOLT-4 leukemia. The settings on record: 10 µM unless noted.
For assay [18], the system named is SK-MEL-28 melanoma. The following applies: 10 µM unless noted.
For assay [19], the system named is SK-MEL-2 melanoma. The following applies: 10 µM unless noted.

With `O=C([O][Sn]([O]C(=O)c1ccccn1)([c]1ccccc1)[c]1ccccc1)c1ccccn1`, the growth in [1] was 81.7%; in [2], 49.3%; in assay [3], 105%; in [4] it was 86.3%; in assay [5], 93.1%; in [6], 84.3%. In addition, the growth in [7] is 83%; in [8], 50.6%; in assay [9], 92.2%; in [10], 91.3%; in assay [11] it was 82.4%; in assay [12], 30.1%. For the same molecule, the growth in assay [13] is 100%; in [14], 76.5%; in assay [15], 101%; in assay [16] it was 18.1%; in [17], 88.3%.
With `C/C(=C\c1ccc(OCC(=O)O)c(Cl)c1Cl)[N+](=O)[O-]`, the growth was 97.4% in assay [1]; 103% in assay [2]; 96.4% in assay [4]; 92% in assay [5]; 109% in [6]; 114% in assay [7]. In addition, the growth in assay [8] is 92.1%; in assay [9], 102%; in assay [10], 106%; in assay [11] it was 111%; in assay [12], 113%; in assay [13], 110%. The growth is 93.9% in assay [14], 113% in [15], 102% in assay [16] and 84.6% in assay [17].
As for `CC1=C(C#N)C(=O)NC(C)C1` (stereo not drawn), the growth in assay [1] is 101%; in assay [2], 111%; in assay [3], 103%; in assay [4], 105%; in assay [6] it was 105%; in [7] it was 104%. The growth in assay [8] is 90.4%; in assay [18] it was 101%; in [9] it was 105%; in assay [10], 99.9%; in assay [11], 94.9%; in assay [12], 106%. For the same molecule, the growth in assay [13] was 102%; in [14] it was 103%; in [15] it was 104%; in [16], 102%; in assay [17], 116%.
As for `CN(C)CCN1C(=O)c2ccc3c4c(ccc(c24)C1=O)C(=O)N(CCN=C=S)C3=O`, the growth in assay [1] was -78.2% (active); in assay [2], -75.3% (active); in [3], -92.3% (active); in assay [4] it was -95.7% (active); in assay [5], -80.3% (active); in assay [6], -98.8% (active). Moreover, the growth is -92.5% (active) in assay [7]; -82.3% (active) in [8]; -75% (active) in assay [19]; -95.2% (active) in assay [9]; -89.5% (active) in assay [10]; -95.4% (active) in [11]. Moreover, the growth in [12] was -95.3% (active); in [14], -80% (active); in [15], -97.8% (active); in assay [16] it was -50.6% (active); in assay [17] it was -52.2% (active).
In the case of `COc1ccc2c(c1)[nH]c(=O)c1c3cc(C)c(C)cc3cn21`, the growth is -87.5% (active) in assay [1]; 84.8% in assay [2]; 25.6% in assay [3]; -97.1% (active) in assay [4]; -54.9% (active) in assay [5]; 10.3% in assay [6]. For the same molecule, the growth is 42.5% in [7]; -7.4% (active) in [18]; -4.76% (active) in [19]; 35.4% in [9]; -43.6% (active) in assay [10]; -31.4% (active) in assay [11]. Also, the growth was -34% (active) in [12]; 17.5% in assay [13]; 42% in assay [15]; -68.1% (active) in assay [16]; -10.9% (active) in [17].
For the molecule `CCN(CC)CCOc1ccc(Cl)c(C)c1`, the growth was 104% in assay [1]; 93.4% in assay [2]; 101% in assay [3]; 107% in assay [4]; 101% in [5]; 104% in assay [7]. Also, the growth was 101% in assay [8]; 107% in assay [18]; 111% in [9]; 108% in assay [10]; 86.5% in assay [11]; 116% in [12]. For the same molecule, the growth in assay [13] is 104%; in [14], 102%; in assay [15], 103%; in assay [16] it was 98.4%; in assay [17], 99.8%.
In the case of `COc1ccc(S(=O)(=O)n2ccc(-c3ccc4c(c3)CCC(C)(C)O4)n2)cc1OC`, the growth in [1] is 71.9%; in assay [2], 84.6%; in assay [3] it was 87.4%; in [4] it was 79.5%; in assay [5], 69.5%; in assay [6], 28.2%. The growth was 63.9% in assay [7]; 91% in assay [18]; 56.2% in assay [19]; 83.1% in [10]; 68.5% in [11]; 72.1% in [12]. Further, the growth was 58.3% in [14], 52.8% in assay [15], 82.2% in assay [16] and 63.8% in assay [17].
Turning to `CCN(CC)CCC(CNc1ccnc2cc(Cl)ccc12)c1ccccc1` (stereo not drawn), the growth in [1] was 34.1%; in assay [3], 92.5%; in assay [4], 50.7%; in [5], 56.5%; in assay [6] it was -75.2% (active); in [7], 57.6%. In addition, the growth in [8] is 39%; in assay [18], -99.9% (active); in assay [19] it was 56.2%; in assay [9], 90%; in assay [10] it was 75.8%; in assay [11], 15.2%. In addition, the growth in assay [12] is 55.9%; in assay [13], 35.3%; in [14] it was 43.4%; in assay [15] it was 42.3%; in assay [16], 58.6%; in assay [17] it was 50.7%.
On to `COc1ccc2c(c1)[nH]c(=O)c1c3cc(OC)ccc3cn21`, for which the growth in assay [1] was 4.49% (active); in [2] it was 74.8%; in assay [4], -47.6% (active); in assay [5], 0.628% (active); in assay [6], 5.31% (active); in assay [7], 41.9%. Also, the growth in assay [8] is -76.9% (active); in assay [18], 62.3%; in assay [19], 71.7%; in assay [9], 48.7%; in [10], 32.7%; in [11] it was 28.6%. Also, the growth was 48.7% in [12]; 19.1% in assay [13]; 41.3% in assay [14]; 51.7% in assay [15]; -58.8% (active) in assay [16]; 26.2% in [17].

For the origin of these results see PubChem BioAssay (NCI).
